The whole screen tested about 340,000 compounds, of which about 3,300 (0.97%) were called active. The list comes from a sample in which actives are over-represented; it also holds similar structures and randomly drawn compounds. Unmarked numbers belong to inactive results.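 Rule for the calls: active = inhibition above the mean over all tested compounds plus 3 SD (cut at about 30% in these data); inactive = the rest.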
target: Platelet-activating factor acetylhydrolase 2, cytoplasmic (Homo sapiens) (UniProt Q99487); assay: PAFAH2 enzyme inhibitors, primary screen, biochemical, fluorescence polarization, human (AID 492956); settings: recombinant PAFAH2, FP-rhodamine activity probe, at 3.39 µM, hits give high values;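 note: inhibitors block probe labeling of enzyme so polarization drops; 0% = enzyme with DMSO and 100% = wells lacking PAFAH2 protein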

| Compound | inhibition |
| --- | --- |
| Cc1c(CN2CCC(CO)(CCOc3ccccc3)CC2)[nH]c2ccc(Cl)cc12 | -1.75% |
| O=C(c1c(F)cccc1F)N1CCN(c2ncc(Br)cn2)CC1 | 9.7% |
| Cc1ccc(-n2ncc3c2CC(C)(C)CC3NC(=O)Cc2c(C)noc2C)cc1 (stereo not drawn) | -3.4% |
| CCc1ccc2nc(Nc3ncc(C(C)=O)c(C)n3)nc(C)c2c1 | 7.02% |
| O=C(OCCN1C(=O)c2ccccc2C1=O)[C@@H]1CC(O)CN1S(=O)(=O)c1ccccc1[N+](=O)[O-] (stereo partly drawn) | 3.85% |
| O=C(c1ccc(F)cc1)N1CCCC(C(=O)N2CCCCC2)C1 (stereo not drawn) | -1.35% |
| NS(=O)(=O)c1ccc(NS(=O)(=O)/C=C/c2ccccc2)cc1 | 4.92% |
| O=C(COC(=O)/C=C/c1ccc(S(=O)(=O)N2CCCCCC2)cc1)NCc1ccccc1Cl | 33.9% (active) |
| Cn1c(=O)c(C(=O)Nc2ncccn2)c(O)c2ccccc21 | -2.23% |
| Cc1ccc(NC(=O)CN(C)S(=O)(=O)c2cnc[nH]2)cc1C | 4.95% |
| CCCN(CCC)C(=O)C1c2ccccc2Oc2ccccc21 | 32.9% (active) |
| O=C(COC(=O)c1cccnc1Cl)Nc1ccc(S(=O)(=O)N2CCOCC2)cc1 | -2.28% |
| C=CCn1c(=S)[nH]c2scc(-c3ccco3)c2c1=O | 38.7% (active) |
| C(#CCN1CCOCC1)CCCN1CCOCC1 | 6.41% |
| CNN/C(N=Cc1ccc([N+](=O)[O-])s1)=N\S(=O)(=O)c1cc(C)c(Cl)cc1SCc1ccccc1 | 5.01% |
| NS(=O)(=O)c1ccc(NC(=O)COC(=O)c2c3c(nc4ccccc24)/C(=C\c2ccc4c(c2)OCO4)CCC3)cc1 | -39.4% |
| CC(C)Cc1nnc(NC(=O)CCC(=O)Nc2ccc3cn[nH]c3c2)s1 | 1.65% |
| O=C(COC(=O)c1ccc[nH]c1=O)Nc1ccc2c(c1)OC(F)(F)O2 | -3.01% |
| CCN(CC)S(=O)(=O)c1ccc2nc(CSc3nnnn3-c3ccc(O)cc3)[nH]c2c1 | -3.11% |
| CC(C)(C)c1ccc(Cn2nnc3c(=O)[nH]c(C4CCCN(C(=O)c5ccco5)C4)nc32)cc1 (stereo not drawn) | -1.16% |

| Compound | inhibition |
| --- | --- |
| CCn1c(/C=N/NC(=O)c2ccc(OC)cc2)nc2ccccc21 | 41.7% (active) |
| COCCNC(=O)NC(=O)COC(=O)C1(c2ccc(Cl)cc2)CC1 | 13% |
| CCc1ccc(C(=O)OCC(=O)NCC(F)(F)F)cc1 | 73.5% (active) |
| CC(Nc1ccc([N+](=O)[O-])cc1[N+](=O)[O-])c1ccccc1 (stereo not drawn) | 4.73% |
| NC(=O)CSc1nnc(NC(=O)c2ccc3ccccc3c2)s1 | 1.32% |
| CCS(=O)(=O)c1ccc(O)c(NC(=O)COc2ccc(Cl)cc2)c1 | 75.6% (active) |
| O=C(CNS(=O)(=O)c1ccccc1)NCC(=O)OCc1ccccc1F | 10.3% |
| Cc1ccc(S(=O)(=O)N(C)C)cc1NC(=O)c1ccccc1Br | 1.28% |
| COc1ccc(C(=O)C2CCCN(C(=O)c3cc4nc(C)cc(C)n4n3)C2)cc1F (stereo not drawn) | -3.28% |
| CCCCN(C)c1ccc([N+](=O)[O-])cc1 | -0.55% |
| O=C(COC(=O)c1cccs1)Nc1ccccc1Cl | 73.2% (active) |
| O=C(CO/N=C/c1ccccc1OC(F)F)NC1CCCC1 | 4.52% |
| O=C(COC(=O)c1c(Cl)cccc1Cl)Nc1cccc(S(=O)(=O)NC2=NCCCCC2)c1 | 8.12% |
| Clc1ccc(-c2nc3ccccn3c2CN2CCSCC2)cc1 | 3.86% |
| O=C(CN1C(=O)NC2(CCOc3ccccc32)C1=O)NCc1ccc(F)cc1 (stereo not drawn) | -2.58% |
| CCOc1ccc(CCNC(=O)C2=C(C)C(=O)OC23CCC(C)CC3)cc1OCC (stereo not drawn) | 5.73% |
| O=C(Nc1nc(-c2ccco2)c(-c2ccco2)s1)c1ccco1 | 22.9% |
| O=C(C[C@@H]1C/C=C\CCC(=O)OC[C@@H]2CCCN2C1=O)NCCO | 15.7% |
| FC(F)(F)c1nc(-c2ccccc2)ncc1-c1nnnn1-c1ccccc1 | 10.3% |
| O=C(OC1CCOC1=O)c1cccc(S(=O)(=O)Nc2ccc(F)cc2)c1 (stereo not drawn) | 9.72% |

| Compound | inhibition |
| --- | --- |
| O=C(CCC(=O)c1cccs1)NC1CCCCCC1 | 8.2% |
| Cc1cc(C(=O)N/N=C/c2ccc(O)c([N+](=O)[O-])c2)c(C)n1-c1ccc(F)cc1 | 15.3% |
| O=C(COC(=O)CCCN1C(=O)c2cccc3cccc(c23)C1=O)NC1CCS(=O)(=O)C1 (stereo not drawn) | 3.81% |
| COc1ccccc1CNC(=O)COc1ccc(C)nc1[N+](=O)[O-] | 4.79% |
| O=C(COC(=O)CCc1ccc(S(=O)(=O)N2CCOCC2)cc1)Nc1cccc(Cl)c1 | 0.83% |
| COc1ccc(S(=O)(=O)N2CCCCCC2)cc1NC(=O)Cc1ccc(OC)c(OC)c1 | 14.1% |
| O=C(NNC(=O)c1ccccc1O)c1ccccc1O | 39% (active) |
| CN(Cc1ccccc1)C(=O)C(=O)c1cn(CC(=O)N2CCCC2)c2ccccc12 | 5.94% |
| Cc1ccc(OCC(=O)Nc2cccc3c2CCCC3)cc1C | -17.9% |
| O=C1c2ccccc2NC(c2ccc(-c3cccc(Cl)c3)o2)N1O (stereo not drawn) | -3.11% |
| CC(C)NC(=O)NC(=O)COC(=O)c1ccc(NC(=O)CC#N)cc1 | 14.3% |
| CC(=O)c1c(C)[nH]c(C(=O)OCC(=O)NCCC(C)C)c1C | 30.4% (active) |
| CC(C)C(=O)NCC(c1cccs1)S(=O)(=O)c1ccc(F)cc1 (stereo not drawn) | -6.08% |
| Cc1cc(C)cc(NC(=O)COC(=O)c2cc(C)oc2C)c1 | 60.9% (active) |
| Cc1ccc2[nH]c(=O)c(CN3CCCCC3)c(-c3ccccc3)c2c1 | 6.01% |
| COc1ccccc1NC(=O)N(O)C1(C#N)CCCCC1 | 17.2% |
| CN=C(Nc1cccc(S(=O)(=O)N2CCOCC2)c1)c1ccccc1 | 0.65% |
| COc1cc(/C=C/C(=O)OCC(=O)NCCCc2ccccc2)ccc1O | 48.4% (active) |

Reference: PubChem BioAssay AID492956 (The Scripps Research Institute Molecular Screening Center, 2010)
